Data published in PubChem BioAssay (Tox21).
Results filed as inconclusive are left out. Activity calls are given as the source filed them. Unless noted, the call rests on the fitted dose curve.

What was measured:
[1] = biological target: Gonadotropin-releasing hormone receptor (Homo sapiens) (UniProt P30968); test: Human gonadotropin-releasing hormone receptor (GnRHR) small molecule agonists, calcium flux assay in GnRHR-HEK293 cells (AID 1920063); further: nearly all actives have a fitted effect of over 35% in size
Chain of Gonadotropin-releasing hormone receptor (Homo sapiens) (P30968 whole entry, looked up): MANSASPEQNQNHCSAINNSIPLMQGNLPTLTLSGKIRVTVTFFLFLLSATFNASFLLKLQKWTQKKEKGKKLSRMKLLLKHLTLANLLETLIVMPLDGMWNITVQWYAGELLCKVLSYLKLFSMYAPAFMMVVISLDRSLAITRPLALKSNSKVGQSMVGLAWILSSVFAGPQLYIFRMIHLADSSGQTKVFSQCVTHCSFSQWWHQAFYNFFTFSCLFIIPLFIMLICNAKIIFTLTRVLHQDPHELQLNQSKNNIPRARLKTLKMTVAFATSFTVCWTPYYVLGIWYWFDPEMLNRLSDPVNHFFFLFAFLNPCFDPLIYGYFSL
Outline: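 Compounds dissolved in DMSO are pin-transferred onto dye-loaded GnRHR-HEK293 cells, which were seeded 18 h before at 37 C/5% CO2. Calcium signal is read as fluorescence intensity at 1 s intervals for 3 min.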

[2] = biological target: KiSS-1 receptor (Homo sapiens) (UniProt Q969F8); test: Human kisspeptin (KISS1R) small molecule agonists, calcium flux assay in KISS1R-HEK293 cells (AID 1920064; active means well fitted activation curve with a large enough effect in the repeat runs)
Chain of KiSS-1 receptor (Homo sapiens) (Q969F8 whole entry, looked up): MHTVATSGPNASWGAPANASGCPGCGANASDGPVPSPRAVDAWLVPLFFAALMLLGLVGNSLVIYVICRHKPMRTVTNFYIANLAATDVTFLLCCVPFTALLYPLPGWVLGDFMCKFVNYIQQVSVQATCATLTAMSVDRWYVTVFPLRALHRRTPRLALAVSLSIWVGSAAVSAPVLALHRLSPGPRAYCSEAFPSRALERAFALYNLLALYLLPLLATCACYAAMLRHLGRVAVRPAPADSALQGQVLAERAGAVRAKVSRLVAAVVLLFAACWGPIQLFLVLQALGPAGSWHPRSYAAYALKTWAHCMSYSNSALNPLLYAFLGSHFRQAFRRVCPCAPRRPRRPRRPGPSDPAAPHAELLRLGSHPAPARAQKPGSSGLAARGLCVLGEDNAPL
Outline: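 Cell line: HEK293, stable human KISS1R. Dye loading 1 h at 37 C after 18 h culture. Read: kinetic fluorescence, 480/540 nm, 3 min at 1 s intervals.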

[3] = p53 small molecule agonists, cell-based qHTS assay: qHTS cell viability counter screen (AID 1963581); further: nearly all actives have a fitted effect of over 45% in size
Outline: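 ATP content measured by luminescence in HCT-116 p53RE-bla cells treated 16 h at 37 C, same wells as the reporter screen.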

[4] = p53 small molecule agonists, cell-based qHTS assay (AID 1963582; active means well fitted activation curve with a large enough effect in the signal ratio in the repeat runs, not every such curve was filed as active; the % refers to the signal ratio)
Outline: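 16 h compound exposure (37 C) of p53 response element–bla cells, preceded by 5 h recovery at 37 C/5% CO2; read-out via LiveBLAzer B/G FRET substrate, 2 h RT, fluorescence intensity.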

[5] = biological target: 5-hydroxytryptamine receptor 2A (Homo sapiens) (UniProt P28223); test: 5-hydroxytryptamine receptor 2A (HTR2A) small molecule antagonists, cell-based qHTS assay (AID 1963586); further: nearly all actives have a fitted effect of over 45% in size
Chain of 5-hydroxytryptamine receptor 2A (Homo sapiens) (P28223 whole entry, looked up): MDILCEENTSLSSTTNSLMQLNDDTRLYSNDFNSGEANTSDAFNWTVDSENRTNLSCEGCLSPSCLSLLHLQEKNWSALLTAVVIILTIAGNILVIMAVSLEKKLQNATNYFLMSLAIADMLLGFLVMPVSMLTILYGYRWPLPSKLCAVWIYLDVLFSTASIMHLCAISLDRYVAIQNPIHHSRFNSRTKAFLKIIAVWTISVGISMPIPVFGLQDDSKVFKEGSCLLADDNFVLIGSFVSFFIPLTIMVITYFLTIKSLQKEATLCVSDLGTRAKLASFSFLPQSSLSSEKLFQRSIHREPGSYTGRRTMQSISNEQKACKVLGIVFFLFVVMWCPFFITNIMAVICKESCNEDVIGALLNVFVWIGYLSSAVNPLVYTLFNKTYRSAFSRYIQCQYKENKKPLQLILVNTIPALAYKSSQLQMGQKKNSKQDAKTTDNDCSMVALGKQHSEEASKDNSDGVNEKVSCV
Outline: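 CHO cells stably expressing human HTR2A were plated for 18 h at 37 C, then loaded with calcium dye for 1 h. Compounds were preincubated 5 min at room temperature before DOI (4 nM solution) was added. Kinetic fluorescence was read for 3 min.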

[6] = biological target: 5-hydroxytryptamine receptor 2A (Homo sapiens) (UniProt P28223); test: 5-hydroxytryptamine receptor 2A (HTR2A) small molecule agonists, cell-based qHTS assay (AID 1963587); further: nearly all actives have a fitted effect of over 30% in size; further: potency means the concentration at half of the fitted maximal effect
Outline: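 CHO cells stably expressing human HTR2A, plated 18 h, loaded with calcium dye 1 h at 37 C. Agonist mode: compounds added and intracellular calcium fluorescence recorded kinetically for 2 min at 1 sec intervals.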

[7] = biological target: Muscarinic acetylcholine receptor M1 (Homo sapiens) (UniProt P11229); test: Cholinergic receptor muscarinic 1 (CHRM1) small molecule antagonists, cell-based qHTS assay (AID 1963588); further: nearly all actives have a fitted effect of over 40% in size; further: potency means the concentration at half of the fitted maximal effect
Chain of Muscarinic acetylcholine receptor M1 (Homo sapiens) (P11229 whole entry, looked up): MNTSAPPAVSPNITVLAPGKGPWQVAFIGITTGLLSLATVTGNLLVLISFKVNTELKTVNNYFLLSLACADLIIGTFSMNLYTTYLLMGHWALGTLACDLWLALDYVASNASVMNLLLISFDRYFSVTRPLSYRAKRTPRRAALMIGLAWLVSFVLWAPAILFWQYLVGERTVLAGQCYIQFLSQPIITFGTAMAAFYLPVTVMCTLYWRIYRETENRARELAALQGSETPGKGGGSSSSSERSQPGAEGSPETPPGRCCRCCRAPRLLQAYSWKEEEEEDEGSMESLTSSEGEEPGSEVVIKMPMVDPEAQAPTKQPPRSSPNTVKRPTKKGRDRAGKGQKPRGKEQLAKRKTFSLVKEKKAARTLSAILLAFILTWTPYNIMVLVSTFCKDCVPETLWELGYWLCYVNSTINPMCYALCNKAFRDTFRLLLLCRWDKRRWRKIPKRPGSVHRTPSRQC
Outline: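 Compounds were tested at 15 concentrations in three independent runs. Dye-loaded CHRM1-CHO cells were exposed 5 min at room temperature before stimulation by acetylcholine added at 50nM. Intracellular calcium was read kinetically on FDSS for 3 min.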

[8] = biological target: Muscarinic acetylcholine receptor M1 (Homo sapiens) (UniProt P11229); test: Cholinergic receptor muscarinic 1 (CHRM1) small molecule agonists, cell-based qHTS assay (AID 1963589); further: nearly all actives have a fitted effect of over 35% in size
Outline: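 Homogeneous fluorescence calcium flux, agonist mode. Human M1-expressing CHO cells; compound dosed at 15 concentrations, three independent runs; signal sampled every 1 sec.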

[9] = cAMP Responsive Elements (CRE) small molecule agonists, cell-based qHTS assay (AID 1963590)
Outline: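 HEK 293T cells stably bearing CRE-bla were plated at 2,000 cells per well and rested 18 h. Compounds, positive controls or DMSO were added for 3 h at 37 C. LiveBLAzer B/G substrate was then loaded for 2 h at room temperature.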

[10] = cAMP Responsive Elements (CRE) small molecule antagonists, cell-based qHTS assay (AID 1963591; active means well fitted inhibition curve with a large enough effect in the signal ratio in the repeat runs, not every such curve was filed as active; the % refers to the signal ratio)
Outline: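 First, CRE-bla HEK293T cells settled 18 h at 37 C. Next, compound and 0.25 uM final NKH477 were applied for 3 h. Last, LiveBLAzer B/G substrate was loaded for 2 h at room temperature.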

[11] = biological target: Beta-2 adrenergic receptor (Homo sapiens) (UniProt P07550); test: Adrenergic beta2 receptor (ADRB2) small molecule antagonists, cell-based qHTS assay (AID 1963592); further: series mostly up to about 92 µM; nearly all actives have a fitted effect of over 50% in size
Chain of Beta-2 adrenergic receptor (Homo sapiens) (P07550 whole entry, looked up): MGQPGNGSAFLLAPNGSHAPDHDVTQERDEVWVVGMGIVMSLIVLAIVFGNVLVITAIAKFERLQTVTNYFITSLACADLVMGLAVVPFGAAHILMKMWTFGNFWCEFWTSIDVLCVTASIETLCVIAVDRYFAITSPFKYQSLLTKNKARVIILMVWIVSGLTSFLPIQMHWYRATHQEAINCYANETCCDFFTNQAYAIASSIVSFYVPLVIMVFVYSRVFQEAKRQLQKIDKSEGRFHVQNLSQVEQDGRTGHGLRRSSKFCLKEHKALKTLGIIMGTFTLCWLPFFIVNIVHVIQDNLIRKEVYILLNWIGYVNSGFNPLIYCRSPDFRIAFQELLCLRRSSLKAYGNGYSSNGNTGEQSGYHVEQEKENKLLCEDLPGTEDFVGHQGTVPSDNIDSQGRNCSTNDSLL
Outline: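 Assay format: CHO-ADRB2 cells, 18-20hr seeding at 37C/5% CO2, then compound plus 1nM isoproterenol agonist mix for 0.5hr RT. Homogeneous time-resolved fluorescence cAMP detection after 1hr, expressed as 665/615 nm ratio.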

[12] = biological target: Beta-2 adrenergic receptor (Homo sapiens) (UniProt P07550); test: Adrenergic beta2 receptor (ADRB2) small molecule agonists, cell-based qHTS assay (AID 1963593);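 further: CHO cells stably overexpressing human ADRB2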
Outline: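 CHO cells stably over-expressing ADRB2 were plated overnight at 37C, then dosed with compounds plus a stimulation mix containing 100uM IBMX and 25uM Ro-20-1724 for 0.5hr at room temperature. cAMP was measured by HTRF competition, 1hr.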

[13] = biological target: D(2) dopamine receptor (Homo sapiens) (UniProt P14416); test: Dopamine D2 receptor (DRD2) small molecule agonists, cell-based qHTS assay (AID 1963594); further: nearly all actives have a fitted effect of over 35% in size
Chain of D(2) dopamine receptor (Homo sapiens) (P14416 whole entry, looked up): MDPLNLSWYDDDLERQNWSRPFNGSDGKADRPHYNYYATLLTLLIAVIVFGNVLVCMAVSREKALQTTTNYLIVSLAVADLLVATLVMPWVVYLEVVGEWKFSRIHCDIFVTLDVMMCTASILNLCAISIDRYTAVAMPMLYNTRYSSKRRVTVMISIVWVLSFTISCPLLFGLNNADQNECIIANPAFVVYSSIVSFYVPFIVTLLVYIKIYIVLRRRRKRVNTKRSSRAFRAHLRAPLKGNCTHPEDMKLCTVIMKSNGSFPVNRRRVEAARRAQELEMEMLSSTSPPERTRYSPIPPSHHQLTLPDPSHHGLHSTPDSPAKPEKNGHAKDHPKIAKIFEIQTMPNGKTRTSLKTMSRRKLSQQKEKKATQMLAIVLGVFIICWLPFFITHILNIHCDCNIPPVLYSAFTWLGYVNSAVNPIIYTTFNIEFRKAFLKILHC
Outline: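 HEK293 cells stably expressing human DRD2, pre-treated with PDE inhibitor Ro20-1724 (0.1 mM final) and compound 10 min at room temperature, then stimulated with NKH477 (200nM […]) for 30 min. cAMP read by HTRF (665/620 nm).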

[14] = biological target: D(2) dopamine receptor (Homo sapiens) (UniProt P14416); test: Dopamine D2 receptor (DRD2) small molecule antagonists, cell-based qHTS assay (AID 1963595; active means well fitted inhibition curve with a large enough effect in the signal ratio in the repeat runs, with a control signal flat; the % refers to the signal ratio)
Outline: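 Antagonist mode in DRD2-HEK293 cells: after compound addition with 0.1 mM Ro20-1724, cells received quinpirole (12 nM) and NKH477 (200 nM) for 30 min at room temperature; HTRF cAMP read after 1 h detection.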

[15] = G protein-coupled receptor (GPCR) small molecule agonists, calcium flux assay: HEK293 wild type cell line counter screen (AID 1920065); further: potency means the concentration at half of the fitted maximal effect
Outline: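 Tox21 10K compounds, 15 concentrations each in triplicate, pin-transferred in DMSO onto dye-loaded cells; kinetic read at 480/540 nm for 3 min, 1 s intervals.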

[16] = p53 small molecule agonists, cell-based qHTS assay with human liver microsomes: qHTS cell viability counter screen (AID 1963579); further: nearly all actives have a fitted effect of over 45% in size
Outline: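 Seed p53RE-bla cells at 4,000 per well; incubate 5 h at 37 C; add compound, human liver microsomes and NADPH; incubate 16 h at 37 C; add CellTiter-Glo; after 30 min at room temperature, read luminescence.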

[17] = p53 small molecule agonists, cell-based qHTS assay with rat liver microsomes: qHTS cell viability counter screen (AID 1963580); further: nearly all actives have a fitted effect of over 45% in size; further: potency means the concentration at half of the fitted maximal effect
Outline: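 After the beta-lactamase ratio was read, CellTiter-Glo was added to the same wells and luminescence measured at 30 min; cells had been treated 16 h at 37 C with compounds, rat liver microsomes and NADPH (0.5 mg/mL final each).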

[18] = p53 small molecule agonists, cell-based qHTS assay with rat liver microsomes (AID 1963578)
Outline: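 Fluorescence from a beta-lactamase reporter under a p53 response element was measured after cells had been incubated 16 h at 37 C with test compound and rat liver microsomes plus NADPH (0.5 mg/mL final each).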

[19] = p53 small molecule agonists, cell-based qHTS assay with human liver microsomes (AID 1963577)
Outline: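 Cells carrying a p53-responsive bla reporter were rested 5 h (37 C, 5% CO2) before compound transfer. Human liver microsomes plus NADPH, 0.5 mg/mL final apiece, supplied metabolism during the 16 h 37 C exposure.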
On the % scale 0 is the no-effect control and ±100 the full control effect.

CN1[C@@H]2CC(OC(=O)[C@H](CO)c3ccccc3)C[C@H]1[C@@H]1O[C@@H]12 (some centres undefined)
inactive: Potency [1] | Potency [2] | Potency [3] | Potency [4] | Potency [5] | Potency [6] | Potency [7] | Potency [8] | Potency [9] | Potency [10] | Potency [11] | Potency [12] | Potency [13] | Potency [14]

CCCCCCCC1CCC(=O)O1 (centres undefined)
inactive: Potency [5] | Potency [6] | Potency [7] | Potency [8] | Potency [11] | Potency [14]

O=[N+]([O-])c1cc([N+](=O)[O-])c2ccc(S(=O)(=O)O)cc2c1O
inactive: Potency [15] | Potency [16] | Potency [17] | Potency [3]

CCOC(=O)NCCOc1ccc(Oc2ccccc2)cc1
active: Potency [7] 29.8 µM
inactive: Potency [15] | Potency [18] | Potency [16] | Potency [17] | Potency [3] | Potency [5] | Potency [6] | Potency [8] | Potency [9] | Potency [12] | Potency [13] | Potency [14]

O=C(OCC(O)CO)c1ccccc1Nc1ccnc2cc(Cl)ccc12 (centres undefined)
inactive: Potency [2] | Potency [15] | Potency [16] | Potency [17] | Potency [3] | Potency [6] | Potency [8] | Potency [11] | Potency [12] | Potency [13] | Potency [14]

CS(=O)(=O)c1ccc([C@@H](CC2CCCC2)C(=O)Nc2cnccn2)cc1Cl
inactive: Potency [5] | Potency [6] | Potency [7] | Potency [8] | Potency [11] | Potency [12] | Potency [13] | Potency [14]

CCCC[N+](C)(CCCC)CCCC
inactive: Potency [1] | Potency [2] | Potency [16] | Potency [17] | Potency [3] | Potency [5] | Potency [6] | Potency [7] | Potency [8] | Potency [9] | Potency [11] | Potency [12] | Potency [13] | Potency [14]

[O-][n+]1ccccc1SSc1cccc[n+]1[O-]
active: Potency [15] 4.65 µM | Potency [17] 0.547 µM | Potency [6] 9.28 µM
inactive: activation [2] 1.71% [at 15.8 µM] | activation [19] -14.9% [at 13.5 µM] | activation [18] -12.8% [at 13.6 µM] | activity change, negative = cytotoxicity [3] 8.83% [at 13.5 µM] | activity, negative = inhibition [7] 9.35% [at 12.6 µM] | activation [8] 14.1% [at 15.8 µM] | activation [9] -1.24% [at 19 µM] | activity change, negative = inhibition [11] 11.4% [at 19 µM] | activity change, negative = inhibition [14] -21.1% [at 18.9 µM]

NC(N)=N/N=C/c1c(Cl)cccc1Cl
inactive: Potency [2] | Potency [15] | Potency [19] | Potency [17] | Potency [3] | Potency [9] | Potency [10] | Potency [11] | Potency [12] | Potency [13] | Potency [14]

CCC(Cl)C(Cl)C(Cl)CC(Cl)C(Cl)C(C)Cl (centres undefined)
inactive: Potency [2] | Potency [15] | Potency [19] | Potency [18] | Potency [16] | Potency [3] | Potency [4] | Potency [6] | Potency [7] | Potency [8] | Potency [9] | Potency [10] | Potency [11] | Potency [12] | Potency [13] | Potency [14]
